Results from PubChem BioAssay.

Assays:
[1] = target: PEG-3 (UniProt Q6IN02); experiment: inhibition of PEG-3 promoter-driven reporter – cell-based, HeLa, luciferase, CREF/GAPDH counter-screen panel, dose response (AID 624167); conditions: CREF/GAPDH counter-screens; HeLa PEG-Prom luciferase reporter, overnight, run 1, dose range 1, at 100 µM (top of the series) unless noted
[2] = target: PEG-3 (UniProt Q6IN02); experiment: as above; conditions: CREF/GAPDH counter-screens; HeLa PEG-Prom luciferase reporter, overnight, run 2, dose range 1, at 100 µM (top of the series) unless noted

Chain of PEG-3 (Q6IN02 whole entry, looked up): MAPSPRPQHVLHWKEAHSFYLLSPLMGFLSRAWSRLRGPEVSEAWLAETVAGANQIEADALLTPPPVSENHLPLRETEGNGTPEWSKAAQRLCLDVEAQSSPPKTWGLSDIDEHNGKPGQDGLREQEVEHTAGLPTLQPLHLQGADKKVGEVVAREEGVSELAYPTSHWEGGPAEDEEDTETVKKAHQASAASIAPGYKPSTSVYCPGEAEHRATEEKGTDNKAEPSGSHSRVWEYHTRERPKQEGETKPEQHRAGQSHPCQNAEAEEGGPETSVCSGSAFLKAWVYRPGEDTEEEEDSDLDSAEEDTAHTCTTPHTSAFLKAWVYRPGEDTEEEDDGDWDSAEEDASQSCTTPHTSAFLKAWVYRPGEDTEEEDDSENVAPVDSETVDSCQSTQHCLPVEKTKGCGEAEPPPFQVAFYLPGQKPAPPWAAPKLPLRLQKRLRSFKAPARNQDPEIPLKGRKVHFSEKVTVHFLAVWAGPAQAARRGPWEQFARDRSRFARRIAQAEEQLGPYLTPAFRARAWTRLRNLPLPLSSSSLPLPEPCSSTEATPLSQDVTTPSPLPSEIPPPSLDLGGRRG

Structure (SMILES)	inhibition [1] [%]	inhibition [2] [%]
Oc1ccc(C23CCCC2C2(CCCC2)c2ccc(O)cc2O3)c(O)c1 (stereo not given)	99.4	95.5
N#Cc1c(N)nc(SCc2ccncc2)c(C#N)c1-c1cccs1	94.6	99.2
CN(C)S(=O)(=O)c1cccc(NC(=O)CSc2cccc3cccnc23)c1	99.3	101
CCOC(=O)c1cccc(Nc2nc(-c3cccnc3)nc3ccccc23)c1	98.9	101
O=C(CN1CCCC1)Nc1ccc(-c2nc3cc(NC(=O)CN4CCCC4)ccc3o2)cc1	98.9	102
CCCCCCCNC(=O)C1(CC2CC(c3ccccc3)=NO2)CCNCC1 (stereo not given)	97.9	98.7
COCC(C)n1c(C)cc(C(=O)COC(=O)c2cccn2C)c1C (stereo not given)	75.2	83.3
COc1ccc(C(=O)Nc2cccc(C(=O)N/N=C/c3ccc(OC)cc3OC)c2)cc1	84.1	93.1
CCCCCCCCNCCS(=O)(=O)NCc1ccc(OC)cc1	98.9	95.7
CC(C)(C)OC(=O)CC(S(=O)(=O)c1ccccc1)S(=O)(=O)c1ccccc1	102	101
CN(C)CCCN1c2ccccc2Sc2ccc3ccccc3c21	94.6	98.6
NC(N)=N/N=C/c1cccc(Cl)c1Cl	97.9	99.4
N#Cc1cc2c(nc1SC1CC(=O)N(c3ccccc3)C1=O)CCC2 (stereo not given)	33.5	25.6
CC(C)CC1C(=O)N(Cc2cn(CCC3OCCO3)nn2)CCS(=O)(=O)N1Cc1ccc(-c2ccc(F)cc2)cc1 (stereo not given)	98.1	93.8
C[C@@H](NCCCn1cnc2c(OCc3ccccc3)ncnc21)c1cccc2ccccc12	94.9	101
CCCCC(=O)NC(c1ccccc1Cl)c1ccc2cccnc2c1O (stereo not given)	70.2	87.3
CC(C)CC(N)c1csc(Nc2ccc(C(=O)N(C)Cc3ccccc3)cn2)n1 (stereo not given)	96.3	102
CCCOC(=O)c1cccc(Nc2nc(-c3cccnc3)nc3ccccc23)c1	99	101
COc1cccc(C(=O)O/N=C(\N)c2ccccn2)c1	102	95.8
Cc1ccc(S(=O)(=O)CCSC(=N)N)cc1	101	93.6

Structure (SMILES)	inhibition [1] [%]	inhibition [2] [%]
CC(C)CN(C(=O)COC(=O)/C=C/c1ccc(Cl)c(Cl)c1)c1c(N)n(Cc2ccccc2)c(=O)[nH]c1=O	-7.53	-24.4
Cc1ccc(-c2nc(C(Cl)Cl)c3ccccc3n2)cc1	96.2	97.4
OCCN1CCN(C2CCC(c3ccc(F)cc3)c3ccc(F)cc32)CC1 (stereo not given)	102	101
O=S(=O)(/N=C(/Sc1ccccc1)c1ccccc1)c1ccccc1	102	101
CN[C@H]1C[C@H]2c3[nH]c4ccc(-c5cccc(C)c5)cc4c3CCN2C[C@H]1[C@H](C)O	99	100
Cc1ccc(Cn2c(=N)n(CC(=O)c3ccccc3)c3ccccc32)cc1	101	102
Cc1nc(N2CCN(c3ccccn3)CC2)c2c(C)c(C(=O)Nc3ccccc3F)sc2n1	53.1	34.9
CCN(CC)CCOc1ccc(/C(=C(/Cl)c2ccccc2)c2ccccc2)cc1	102	102
COC(=O)c1ccccc1-c1ccc(/C=N/Nc2nc(N3CCCC3)nc(N3CCCC3)n2)o1	100	102
CCN(CC)CCCCNc1ncc2cc(-c3cc(OC)cc(OC)c3)c(NC(=O)NC(C)(C)C)nc2n1	97.1	101
O=C(Nc1ccccc1)c1nc[nH]c1C(=O)NCCCCNC(=O)c1[nH]cnc1C(=O)Nc1ccccc1	22.3	59.3
CCC1(c2ccccc2)NC(=O)N(CC(=O)Nc2cc(S(=O)(=O)N3CCCCCC3)ccc2OC)C1=O (stereo not given)	65.1	61
Cc1cccc(CN2C(=O)/C(=C\c3ccc(C(=O)NCCN4CCOCC4)cc3)Sc3ccccc32)c1	102	99.5
CCCCNc1nc(=S)n(-c2ccccc2)c(C)c1C(C)=O	98	98.8
CCOC(=O)c1ccc2ncc(C(=O)OCC)c(NCCN(C)C)c2c1	73	77.3
COc1ccccc1CCNC(=O)C1CCN(c2nnc(C)c3c(C)n(-c4ccc(C)cc4)nc23)CC1	99	97.3
COc1cccc(/C=C2/Sc3ccc(C(=O)NCCCN4CCCC4)cc3NC2=O)c1	102	99
CN(C)CCc1cc2c(c3c1ccc1ccccc13)OCO2	98.3	99.1
COc1cc2ccccc2cc1C(=O)N(CCN(C)C)c1nc2c(OC)ccc(OC)c2s1	98.2	101
CN(C)CCNC(=O)/C(=C/c1ccc(-c2ccc(Cl)cc2)o1)NC(=O)c1ccccc1	102	98.6
